Data on two compounds can be found in PubChem BioAssay AID911 (National Center for Advancing Translational Sciences (NCATS), 2007).

Some of the results follow. A call without a number means that no potency is given here. Results filed as inconclusive are left out. Active and inactive are the calls of the source. The call rests on the fitted dose curve.

Microtubule-associated protein tau (Homo sapiens), sequence (P10636 whole entry, looked up): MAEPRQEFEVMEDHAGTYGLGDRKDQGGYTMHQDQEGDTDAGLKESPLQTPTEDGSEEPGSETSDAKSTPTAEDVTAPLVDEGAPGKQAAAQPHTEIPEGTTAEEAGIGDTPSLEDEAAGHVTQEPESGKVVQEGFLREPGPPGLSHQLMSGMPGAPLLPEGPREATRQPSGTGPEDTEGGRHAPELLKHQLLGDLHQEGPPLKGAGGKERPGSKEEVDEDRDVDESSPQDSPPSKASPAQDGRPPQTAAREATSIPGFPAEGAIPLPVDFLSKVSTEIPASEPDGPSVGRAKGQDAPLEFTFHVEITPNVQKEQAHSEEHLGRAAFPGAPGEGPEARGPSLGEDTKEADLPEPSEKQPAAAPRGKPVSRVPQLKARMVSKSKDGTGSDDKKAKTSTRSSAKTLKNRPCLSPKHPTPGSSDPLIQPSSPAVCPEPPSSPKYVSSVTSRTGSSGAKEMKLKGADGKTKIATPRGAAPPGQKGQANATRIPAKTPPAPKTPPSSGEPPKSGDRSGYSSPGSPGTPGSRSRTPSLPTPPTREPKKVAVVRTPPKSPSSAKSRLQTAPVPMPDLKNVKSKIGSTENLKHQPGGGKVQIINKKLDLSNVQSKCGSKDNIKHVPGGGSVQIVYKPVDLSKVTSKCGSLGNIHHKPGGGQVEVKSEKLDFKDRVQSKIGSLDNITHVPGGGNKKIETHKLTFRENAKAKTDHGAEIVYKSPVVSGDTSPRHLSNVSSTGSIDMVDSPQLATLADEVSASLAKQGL

The assay has as its target Microtubule-associated protein tau (Homo sapiens) (UniProt P10636). The assay can be described thus: Tau ThS binding assay. Particulars: recombinant tau filaments, Thioflavin S fluorescence displacement. The source says: NIH Molecular Libraries Screening Centers Network [MLSCN] NIH Chemical Genomics Center [NCGC] MLSCN Grant: 1 X01 MH079825-01 Assay Provider: Jeffrey A. Kuret, Ohio State University NCGC Assay Overview: This assay is a confirmation study for the qHTS Assay for Tau Filament Binding (PubChem AID 596). Tau monomers form filaments in vitro in the presence of arachidonic acid. The dye Thioflavine S (ThS) binds to tau filaments and upon binding, increases in fluorescence several fold. Small molecules that displace ThS binding or prevent filament binding are identified by a reduction in ThS fluorescence.
NCGC Assay Protocol Summary The assay was performed in 96-well round bottom opaque plates (VWR, West Chester, PA) in 100 uL final volume. Recombinant His6-htau40 was diluted to 5 uM in assembly buffer (10 mM HEPES, pH 7.4, 100 mM NaCl, 5 mM dithiothreitol) containing 50 uM arachidonic acid inducer. ThS probe was then added to a final concentration of 10 uM with test compounds assayed at nine 3-fold dilutions beginning at 10 uM final concentration. Each compound was tested at least twice in separate assays. Controls without protein or without compound were included on each plate. […] Fluorescence (ex = 440 nm; em = 485 nm) was measured after brief shaking (10 s) in a FlexStation plate reader (Molecular Devices, Sunnyvale, CA) operated at sensitivity 10, automatic PMT. […]
`Oc1ccc(O)c2c(O)cccc12`: the Potency is 4.97 µM (active).
On to `O=C(CCCCn1c(=O)[nH]c2ccccc2c1=O)NCc1ccc2c(c1)OCO2`, for which the result was inactive.
